Measured values taken from PubChem BioAssay (NCI).
The panel holds about 83,000 compounds, 20% with a hit somewhere; the sample as a whole holds those more often.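 Cells were grown in 96-well plates and exposed to the test compound at a single concentration for 48 hours; results are reported as percent growth, with values below 10 considered active.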 The source made the active and inactive calls.

Test system: UACC-62 melanoma
Test: NCI-60 one-dose screen, 48 h (100 = growth as untreated, 0 = no growth, -100 = all killed)
Conditions: 10 µM
Procedure: Growth inhibition of the UACC-62 human tumor cell line is measured as a screen for anti-cancer activity. Cells are grown in 96 well plates and exposed to the test compound for 48 hours. Compounds are tested at a single concentration, which is 10^-5 M for most compounds. The reported endpoint is percent growth (GI% or GIPRCNT), where numbers from 0 - 100% represent growth inhibition, and numbers from -100% - 0 represent cell death. For example, a value of 40 represents 60% growth inhibition. A value of 0 means no net growth occurred over the course of the experiment. A value of -40 indicates 40% of cells at the beginning of the experiment died by the end of the experiment. A value of -100 means all cells are dead at the end of the experiment.
NCI-60 Human Tumor Cell Lines Screen was performed using the standard one-dose NCI protocol, which is described in more detail at https://dtp.cancer.gov/discovery_development/nci-60/default.htm.
Compounds with GIPRCNT values below 10 were considered active. Activity score was based on GIPRCNT using the following formula: […]
Score is 0 for GIPRCNT values of 100 or above, 50 for GIPRCNT values of 0, and 100 for GIPRCNT values of -100.

Structure (SMILES)	growth
CCCCCCCCCCCC[n+]1c(C)cc(N)c2ccccc21	-27.8% (active)
COc1cc2c3c(n(C4CCNCC4)c(=O)c2cc1OC)-c1cc2c(cc1C3=O)OCO2	-76.6% (active)
O=C(O)c1cn(C2CC2)c2cc(N3CCN(C(=O)c4cc(-c5ccc(Cl)cc5)nc5ccccc45)CC3)c(F)cc2c1=O	66.6% (inactive)
Cc1c(Cl)cccc1NC(=O)CN1CCOCC1	103% (inactive)
CC(CN(C)C)Oc1ccc(OC(C)CN(C)C)c2c1C(=O)c1ccccc1C2=O (stereo not given)	68% (inactive)
Clc1ccc(/C=C2\CCCC3C2=Nc2ccccc2NC3c2ccc(Cl)cc2)cc1 (stereo not given)	74.2% (inactive)
c1cnc2[nH]cc(-c3nc(-c4ccsc4)cs3)c2c1	96.2% (inactive)
CCN(CC)CC(=O)N(CC)c1ccc(C)c(Cl)c1	97.7% (inactive)
CCCCC1(O)CCCCC1	102% (inactive)
C#CCOc1c(OC)cc(C(=O)/C(C)=C/c2cccc(N=[N+]=[N-])c2)cc1OC	37.7% (inactive)
O=C1c2ccccc2C(=O)c2c1ccc1c(=O)n(-c3ccccc3C(F)(F)F)nnc21	-34.8% (active)
Nc1ccc(CC[C@H]2CCC/C=C/[C@@H]3C[C@H](O)C[C@H]3[C@H](O)/C=C/C(=O)O2)cc1	11.7% (inactive)
COc1cc(-c2nn(-c3cccc(NC(=O)CCN4CCN(Cc5ccccc5)CC4)c3)cc2-c2ccncc2)ccc1Cl	10.7% (inactive)
O=C(CCc1nnc2sc(-c3cc(O)c(O)c(O)c3)nn12)c1nc2ccccc2[nH]1	104% (inactive)
CCCCCOC(=O)Nc1nc(=O)n(C2O[C@H](C)[C@@H](O)[C@H]2O)cc1F (stereo not given in full)	95% (inactive)
CN1CCc2c(sc3nc4n(-c5ccc(Cl)cc5)c(=O)[nH]n4c(=O)c23)C1	111% (inactive)
CC(=O)O[C@@]12CO[C@@H]1C[C@H](O)[C@@]1(C)C(=O)[C@H](O)C3=C(C)[C@@H](OC(=O)[C@H](O)[C@@H](NC(=O)OC(C)(C)C)c4ccccc4)C[C@@](O)([C@@H](OC(=O)c4ccccc4)C12)C3(C)C (stereo not given in full)	52.5% (inactive)
CC(=O)[C@@]12O[C@](C)(c3ccccc3)O[C@@H]1CC1C3CCC4=CC(=O)CC[C@]4(C)C3CC[C@@]12C (stereo not given in full)	63% (inactive)
CC(C)CCN(CCC(C)C)CC(=O)Nc1ccc(S(=O)(=O)c2ccc(NC(=O)CN(CCC(C)C)CCC(C)C)cc2)cc1	29.7% (inactive)
CCN(CC)CCCOc1cccc2c1C(=O)c1cccc(OCCCN(CC)CC)c1C2=O	53% (inactive)

Structure (SMILES)	growth
CC[C@H]1OC(=O)[C@H](C)[C@@H](O[C@H]2C[C@@](C)(OC)[C@@H](O)[C@H](C)O2)[C@H](C)[C@@H](O[C@@H]2O[C@H](C)C[C@H](N(C)C)[C@H]2O)[C@](C)(OC)C/C(C)=C2/O[C@@]1(C)C=C2C	-83.8% (active)
CNC(=O)c1cn2c3c(c(N4CCN(C)CC4)c(F)cc3c1=O)OC[C@@H]2C	103% (inactive)
CCN(CC)CCNc1ccc(C)c2sc3cc(Cl)ccc3c(=O)c12	-67% (active)
COc1ccc(C(=O)N2C=Cc3ccccc3C2C#N)cc1 (stereo not given)	92.5% (inactive)
CC(C)Cc1ccc([C@H](C)C(=O)O)cc1	103% (inactive)
CC1(C)N=C(N)N=C(N)N1c1cccc(C#N)c1	54.1% (inactive)
Oc1ccc(/C=N/N=C2c3ccccc3-c3ccccc32)c(O)c1	58.6% (inactive)
Nc1ncc(-c2cnn(C3CCNCC3)c2)cc1-c1nc2ccccc2o1	-67.1% (active)
O=C(CCCCCCC(=O)Nc1ccccc1)NO	-42.8% (active)
CC(=O)COc1ccc(Cl)cc1Cl	96.7% (inactive)
CC[C@@H](C(=O)[C@H](C)[C@H](O)[C@@H](C)[C@H]1O[C@H]([C@@H](CC)C(=O)N(CC)CC)CC[C@H]1C)C1O[C@]2(C=C[C@@H](O)[C@]3(CC[C@@](C)([C@H]4CC[C@](O)(CC)[C@H](C)O4)O3)O2)[C@H](C)C[C@@H]1C (stereo not given in full)	14.3% (inactive)
C#C[C@]1(O)CCC2C3CCc4cc(OC5CCCC5)ccc4C3CC[C@@]21C (stereo not given in full)	81.1% (inactive)
COc1cc(/C=C/c2cc(/C=C/c3ccc(O)c(OC)c3)n(C(=O)Nc3ccc(C)cc3)n2)ccc1O	-0.493% (active)
COc1ccc(C(=O)CSc2nc(-c3cc(OC)ccc3OC)cc(-c3ccc(OC)cc3)c2C#N)cc1	93.7% (inactive)
COc1ccc2c(c1)C(=O)/C(=C/c1ncc([N+](=O)[O-])n1C)O2	-68.4% (active)
IC(I)I	88.9% (inactive)
O=C(CCl)Nc1ccc(Cc2ccc(NC(=O)CCl)cc2)cc1	-9.18% (active)
O=C(CNc1nnc(-c2cccnc2SCc2ccccc2)s1)Nc1nc(Cl)cc(Cl)n1	108% (inactive)
CC(C)N(CCOc1cccc(-c2nc3sccn3c2-c2ccnc(S(C)(=O)=O)n2)c1)C(C)C	84.1% (inactive)
Fc1ccc2[nH]cc(-c3nc(-c4ccsc4)cs3)c2c1	88.5% (inactive)
